High-throughput results from PubChem.
Keap1-Nrf2 PPI – inhibitors of human Keap1-Nrf2 protein-protein interaction; Keap1 Kelch-Nrf2 peptide fluorescence polarization, 1536-well; inhibition, % at 9.4 µM; 340,000 tested, 0.15% active; in the data active = inhibition above about 12%;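 also: human Keap1 Kelch domain with fluorescein labeled Nrf2 9mer peptide probe; 0% = neutral control wells and 100% = peptide positive control; higher means more block of Keap1 binding to Nrf2 peptide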
cardiac RTF act – increases calcium sensitivity of human cardiac regulated thin filaments; P19429+P45379; activation, % at 7.2 µM; IANBD-labeled TnC RTF fluorescence at EC20 calcium; 0% EC20 calcium, 100% full calcium; AID 493008; 340,000 tested, 0.24% active;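 active = activation above the mean over all tested compounds plus 3 SD, cut at about 30% in these data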;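 also: rise in fluorescence read as greater calcium sensitivity of cardiac thin filaments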
RTF Ca sens inh – cardiac RTF calcium desensitization; P19429+P45379; IANBD-labeled cardiac RTF, Ca2+ fluorescence; inhibition, % at 7.15 µM; 340,000 tested, 0.12% active; AID 493244;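 active = inhibition above the mean inhibition of all tested compounds plus 3 SD, cut at about 17% in these data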;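 also: assay run at fixed EC70 calcium of 1.6 mM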
E coli Lon inh – E. coli protease La inhibition. 360,000 tested, 0.42% active. P0A9M0. inhibition, % at 7.94 µM. purified E. coli Lon protease, fluorescence polarization; in the data active = inhibition above about 13%, passing the limit was not always enough;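 also: 0% = enzyme with probe and DMSO and 100% = no enzyme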
Target sequence (P0A9M0 whole entry, looked up): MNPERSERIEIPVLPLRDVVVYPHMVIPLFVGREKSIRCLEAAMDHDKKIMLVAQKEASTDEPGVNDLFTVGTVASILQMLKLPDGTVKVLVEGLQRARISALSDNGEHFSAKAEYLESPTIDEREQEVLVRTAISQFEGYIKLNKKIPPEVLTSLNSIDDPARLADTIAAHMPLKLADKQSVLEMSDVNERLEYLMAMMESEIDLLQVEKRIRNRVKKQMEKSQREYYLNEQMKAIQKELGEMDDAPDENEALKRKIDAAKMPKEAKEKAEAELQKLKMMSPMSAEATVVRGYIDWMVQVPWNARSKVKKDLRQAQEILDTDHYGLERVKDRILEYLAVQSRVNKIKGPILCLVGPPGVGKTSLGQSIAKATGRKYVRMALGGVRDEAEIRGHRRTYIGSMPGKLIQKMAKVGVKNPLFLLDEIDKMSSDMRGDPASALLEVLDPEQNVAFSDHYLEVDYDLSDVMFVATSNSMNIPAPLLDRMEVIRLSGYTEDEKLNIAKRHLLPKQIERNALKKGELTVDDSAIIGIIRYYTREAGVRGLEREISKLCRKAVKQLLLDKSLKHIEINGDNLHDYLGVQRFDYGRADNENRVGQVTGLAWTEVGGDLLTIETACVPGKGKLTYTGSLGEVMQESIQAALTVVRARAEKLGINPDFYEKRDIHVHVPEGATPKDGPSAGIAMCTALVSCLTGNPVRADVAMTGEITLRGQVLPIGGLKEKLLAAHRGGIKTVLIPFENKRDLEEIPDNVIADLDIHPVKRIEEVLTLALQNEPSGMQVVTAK
C-LANA FP – KSHV C-LANA DNA binding inhibition. MBP-C-LANA/FAM-LBS DNA binding, fluorescence polarization. inhibition, % at 9 µM. 340,000 tested, 0.078% active;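 active = highest replicate inhibition at or above 60% at 9 µM, even if other replicates fall short; inactive = all replicates below 60% inhibition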;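 also: 0% = neutral control wells and 100% = 4 µM acridine orange control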
E coli Lon conf – confirmation of E. coli Lon protease inhibitors | 1,400 tested, 31% active | shares compounds with E coli Lon inh | AID 602230 | inhibition, % at 7.94 µM | purified E. coli Lon, fluorescence polarization; in the data active = inhibition above about 16%;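 also: 0% = enzyme with probe and DMSO and 100% = no enzyme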
An asterisk follows results filed as active; . = no result given; + = active, no number. The list is not random: actives were taken first. Their share in the collection is about 0.82%.

SMILES | Keap1-Nrf2 PPI | cardiac RTF act | RTF Ca sens inh | E coli Lon inh | C-LANA FP | E coli Lon conf
O=C(C1CCC(=O)N(C2CC2)C1)N(CCO)Cc1ccccc1 (stereo unspecified) | -4.6 | -4.1 | -4.5 | 46.5* | -0.5 | -0.3
CC1CCCN(C(=O)C2CCCN(S(=O)(=O)c3cccc4nsnc34)C2)C1 (stereo unspecified) | 1.6 | 0.9 | 2.2 | -9.1 | 0.2 | .
CCOc1ccc(N2C(=O)CC(NCC3CCCO3)C2=O)cc1 (stereo unspecified) | -0.5 | 1.7 | -8.1 | 15.8* | 9.0 | 5.4
COc1cc(/C=N/NC(=O)c2cc(-c3ccco3)nc3ccccc23)cc(OC)c1O | -1.6 | 1.7 | -9.7 | -4.4 | 2.4 | .
CCOC(=O)C1CCCN(C(=O)c2cccc(OC(F)(F)F)c2)CC1 (stereo unspecified) | . | . | . | -0.3 | . | .
Cc1ccc(-c2csc(NC(=O)CCNC(=O)c3ccccc3Cl)n2)cc1 | -0.9 | -2.8 | 2.2 | 0.3 | 0.1 | .
CC(=O)Nc1cc(-c2ccccc2N(C)C)cn2c(-c3cccc(C(F)(F)F)c3)cnc12 | . | . | . | + | . | 8.7
CC1(C)CC(=O)C2=C(C1)OC1=C(C(=O)CC(C)(C)C1)C2c1ccc(O)c([N+](=O)[O-])c1 | 2.4 | -5.4 | -24.5 | -9.3 | -1.4 | .
CCC(=O)N(CCc1ccc(OC)c(OC)c1)Cc1cc2ccc(C)cc2n2nnnc12 | -5.4 | 1.1 | -1.9 | 15.7* | -0.8 | 10.0
O=C(Nc1ccc(Cl)cc1)Nc1ccc(S(=O)(=O)Nc2ncccn2)cc1 | -7.0 | 8.9 | -1.2 | 64.7* | -1.0 | 48.1*
COCc1c(C(=O)OCC(=O)NCCc2ccc(S(N)(=O)=O)cc2)oc2ccccc12 | 8.5 | -2.0 | -3.8 | -2.1 | -3.4 | .
O=C1CC(=O)CC(c2ccccc2Cl)C1 | 1.3 | 2.1 | 4.7 | 29.5* | 2.1 | 1.8
Cc1ccc(-c2nnn(CC(=O)N(c3ccc(F)cc3)C(C(=O)NC3CCCC3)c3ccncc3)n2)o1 (stereo unspecified) | 3.1 | 5.8 | 2.6 | 17.6* | -2.0 | -12.6
O=C(CCn1cccn1)N1CCCC(Nc2ccc(F)c(F)c2)C1 (stereo unspecified) | . | . | . | -10.2 | . | .
CN(Cc1ccccn1)C(=O)c1cc(COc2ccc(F)cc2Cl)on1 | . | . | . | -12.5 | . | .
O=C1NC(=O)/C(=C\c2ccc(Cl)cc2Cl)N1 | 1.1 | 1.8 | 1.2 | 0.7 | 3.6 | .
O=C1CCC(C(=O)N2CCCC(C(=O)c3ccc4ccccc4c3)C2)=NN1 (stereo unspecified) | -1.3 | 3.7 | 3.2 | 13.3* | 0.7 | -7.2
O=C(Nc1cccc(S(=O)(=O)NC2=NCCC2)c1)C1CCC1 | 0.5 | -2.1 | 1.1 | -3.1 | 1.5 | .
O=C(COc1ccc([N+](=O)[O-])cc1)NNC(=O)Nc1ccc([N+](=O)[O-])cc1 | -7.5 | -3.6 | 1.1 | 0.4 | 0.6 | .
O=S(CC(O)(c1ccccc1)c1ccccc1)CC(O)(c1ccccc1)c1ccccc1 | . | . | . | -2.7 | . | .
Cc1c(NC(=O)c2cc(Br)ccc2Cl)cccc1-n1cnnn1 | -7.0 | -3.4 | 2.9 | 20.4* | 0.9 | -4.5
CC(NCCC(Cc1ccccc1)c1ccco1)c1ccccc1 (stereo unspecified) | -4.4 | 1.3 | -10.0 | 17.6* | 1.0 | 11.6
Cc1[nH]c2ccccc2c1/C=N/NC(=O)c1cccc(F)c1 | 0.1 | 6.2 | -8.7 | 30.6* | 0.1 | 6.9
Cc1cccc(NC(=O)C2CCCN(S(=O)(=O)c3c(C)nn(C)c3C)C2)n1 (stereo unspecified) | -1.0 | -1.1 | -9.5 | 12.2* | -3.1 | -9.2
Cc1cnc(C(=O)OC(C(=O)c2c[nH]c3ccccc23)c2ccccc2)cn1 (stereo unspecified) | -5.5 | -5.7 | 0.2 | -7.3 | 2.2 | .
SMILES | Keap1-Nrf2 PPI | cardiac RTF act | RTF Ca sens inh | E coli Lon inh | C-LANA FP | E coli Lon conf
CCCc1cc(=O)[nH]c(SCC(=O)NCC2COc3ccccc3O2)n1 (stereo unspecified) | 5.1 | 0.2 | 3.8 | -11.3 | 1.3 | .
CC(C)n1c(S(=O)(=O)O)nc2ccccc21 | -6.0 | 10.2 | -6.8 | 14.1* | -1.4 | -0.7
COC(=O)c1cc2c(s1)-c1cc(F)ccc1OC2 | -0.8 | -3.9 | 2.8 | 16.2* | . | -9.0
Cc1ccc(C=Nc2cccnc2N)cc1 | 5.5 | 9.2 | -40.8 | + | 10.9 | 4.8
CCOc1ncccc1C(=O)NCc1ccc(OC)c(OC)c1 | -3.7 | -5.5 | 0.4 | -6.8 | -0.5 | .
O=C(O)CC(NNC(=O)c1ccccc1)C(=O)Nc1cccc([N+](=O)[O-])c1 (stereo unspecified) | -2.3 | 7.2 | -5.7 | 16.3* | 0.5 | 12.0
CCn1c2ccccc2c2cc(NS(=O)(=O)c3ccccc3C)ccc21 | -6.3 | 1.7 | 0.5 | 14.4* | -0.4 | -4.2
Nc1ccc(O)c2c1C(=O)c1ccccc1C2=O | -0.3 | 1.0 | -10.4 | 31.2 | 8.2 | .
Cc1cc(Br)cn2c(Cc3ccsc3)c(-c3ccccc3)nc12 | . | . | . | 23.8* | . | 3.2
COc1ccc(C(=O)N=C2SC3CS(=O)(=O)CC3N2c2ccccc2)cc1OC (stereo unspecified) | -4.7 | 0.7 | -4.2 | 19.4* | -2.3 | 1.0
Cc1[nH]c2ccccc2c1/C=N\NC(=O)c1ccco1 | -1.2 | -2.3 | -5.1 | 158.9* | -2.4 | -1.8
CC(=O)Nc1nc(C)c(Oc2ccccc2)c(=O)[nH]1 | -2.0 | 5.7 | -7.1 | 23.1* | 0.3 | -7.1
COC(=O)Cc1c(C)c2ccc(OCC(=O)N(C)C3CCS(=O)(=O)C3)cc2oc1=O (stereo unspecified) | 0.5 | -0.5 | 1.6 | 1.6 | 0.6 | .
CC1(C)Cc2c(C#N)c(N)n(-c3ccccc3)c(=S)c2CO1 | -2.9 | . | . | -4.0 | 3.6 | .
COc1ccccc1N(C)S(=O)(=O)c1ccc(C(=O)Nc2cccc(Br)c2)cc1 | -1.1 | 2.2 | -0.9 | -0.8 | 3.6 | .
COc1ccc(/C=N/N2CCN(C)CC2)c(OC)c1OC | -4.4 | 2.6 | -1.9 | 20.4* | -1.3 | -8.1
COc1cc(C(CC(=O)Nc2ccccn2)N2Cc3ccccc3C2=O)cc(OC)c1OC (stereo unspecified) | 0.8 | -4.3 | -8.1 | 8.1 | 2.2 | .
Nc1c(C=C2C=CC(=O)C=C2)c(=O)nc2sc(CC(=O)N3CCCCC3)nn12 | -1.1 | -7.4 | -2.1 | -14.2 | 30.2 | .
O=C(O)c1ccc2c(c1)C(=O)/C(=C/c1ccccc1)C2=O | 1.8 | -0.2 | -12.7 | 7.8 | 19.1 | .
CNC(=O)CN1C(=O)NC2(CCc3ccccc32)C1=O (stereo unspecified) | 0.3 | 8.6 | -7.9 | 3.1 | 0.1 | .
Cc1cc(C(=O)COc2cccc3cccnc23)c(C)n1C | 24.5* | 52.5* | -133.7 | 70.5* | 38.3 | 2.0
O=C(NCc1ccccc1)C1=C[C@@H](c2coc3ccccc3c2=O)C[C@@H](OCCCCO)O1 | -3.3 | -4.8 | 3.6 | -12.9 | -5.1 | .
O=C1NC[C@H](CCCCN2C[C@H](Cc3ccc(O)cc3)N(CCc3ccc(O)cc3)C(=O)C2=O)N(CCc2ccccc2)C1=O | . | . | . | -13.8 | . | .
Cc1cccn2c(=O)c(C=C(C#N)C#N)c(N3CCN(C)CC3)nc12 | 1.6 | -0.6 | 5.2 | 16.5* | -0.4 | 12.9
O=C(NCCc1ccccc1)c1cccc(NC(=O)C2CCCCC2)c1 | -6.1 | -5.9 | -1.6 | 8.0 | 0.8 | .
O=C(N/N=C/c1ccccc1)C(=O)N/N=C/c1ccccc1 | -0.8 | 2.2 | -7.9 | 19.9* | -1.5 | 2.9
